From PubChem BioAssay (NCI) come the findings set out here.

Compounds without any hit were thinned out: in the full panel of roughly 83,000, 20% have a hit.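 Growth was measured after 48 h exposure to one concentration of compound in 96-well plates. Values under 10 count as active.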 Active and inactive are the calls of the source.

For this experiment, the system named is SF-268 CNS. Nature of the experiment: NCI-60 one-dose screen, 48 h (100 = growth as untreated, 0 = no growth, -100 = all killed). Particulars: 10 µM unless noted.
With `CCCC[C@H](NC(=O)[C@H]1CCCCN1C)C(=O)N(C)[C@H](C[C@@H](OC(C)=O)c1nc(C(=O)N[C@@H](Cc2ccccc2)C[C@H](C)C(=O)OCC)cs1)C(C)C`, the growth is 21.6% (inactive).

`O=C([O][Hg][CH2]C1OCCOC1[CH2][Hg][O]C(=O)c1ccccc1)c1ccccc1` (stereo not drawn): the growth is 114% (inactive).

In the case of `Cn1cc(-c2csc(-c3cn(CCN4CCOCC4)c4ccccc34)n2)c2cccnc21`, the growth is 79.8% (inactive).

For `O=C(O)c1c(Cl)n(Cc2ccc(O)cc2)c2ccc(O)cc12`, the growth is 101% (inactive).

For the molecule `CCCCCCCCCCCCCCCCCCOc1ccccc1COP(=O)(O)OOCC[N+](C)(C)C`, the growth was 10.6% (inactive).

`CC(C)(C)N1CC1C#N` (stereo not drawn): the growth is 101% (inactive).

Regarding `COC(=O)[C@@H](C)C[C@H](Cc1ccc2ccccc2c1)NC(=O)c1csc([C@@H](C[C@H](C(C)C)N(C)C(=O)[C@@H](NC(=O)[C@H]2CCCCN2C)C(C)C)OC(C)=O)n1`, the growth is 29.4% (inactive).

In the case of `CCCCC1(CCC)C(=O)NC(=S)NC1=O`, the growth was 107% (inactive).

Consider `Nc1ccc(Cl)cc1`, for which the growth is 104% (inactive).

With `COc1ccc([As]=[As]c2ccc(OC)c(NCS(=O)(=O)O)c2)cc1NCS(=O)(=O)O` (stereo not drawn), the growth was 17.8% (inactive).

For the molecule `CC1(C)C(C(=O)c2cn(CCCCF)c3ccccc23)C1(C)C`, the growth was 98.8% (inactive).

`O=[N+]([O-])c1ccc([Se]C2CCCCC2Cl)c([N+](=O)[O-])c1` (stereo not drawn): the growth is 14.3% (inactive).

In the case of `COP(=O)(OC)C(O)c1ccc(Cl)cc1` (stereo not drawn), the growth is 94.6% (inactive).

Turning to `Cc1cnc(/C=C/C(=O)O)cc1-c1cc2c(cc1C)C(C)(C)CCC2(C)C`, the growth is 77.6% (inactive).

As to `COC(=O)[C@H](C[C@H](Cc1ccccc1)NC(=O)c1csc([C@@H](C[C@H](C(C)C)N(C)C(=O)[C@@H](NC(=O)[C@H]2CCCCN2C)C(C)C)OC(C)=O)n1)NC(=O)OCc1ccccc1`, the growth was 13.1% [8.5 µM] (inactive).

Take `Cc1ccc2c(C(C[N+](=O)[O-])c3cccs3)c(-c3ccccc3)[nH]c2c1` (stereo not drawn): the growth is 37.7% (inactive).

As to `CCOC(=O)[C@@H](C)C[C@H](Cc1ccccc1)NC(=O)c1csc([C@@H](C[C@H](C(C)C)N(C)C(=O)[C@@H](NC(=O)[C@H]2CCCCN2C)C(C)(C)C)OC(C)=O)n1`, the growth is 24.9% (inactive).

Regarding `NC(=O)C(Br)c1ccccc1` (stereo not drawn), the growth was 79.6% (inactive).

For `CC(=O)O[C@H](C[C@H](C(C)C)N(C)C(=O)[C@@H](NC(=O)[C@H]1CCCCN1C)C(C)C)c1nc(C(=O)N[C@@H](Cc2ccccc2)C[C@H](C)C(=O)O)c(CCOCc2ccccc2)s1`, the growth is 11.6% (inactive).

For the molecule `O=NN1CCCc2cccc(O)c21`, the growth is 27.8% (inactive).

Turning to `C#C[C@]1(OC(=O)CCCCCC)CC[C@H]2[C@@H]3CCC4=CC(=O)CC[C@@H]4[C@H]3CC[C@@]21C`, the growth was 50.7% (inactive).

With `CC(=O)OC1C(OC/C2=C/C3[C@@H](C(C)C)CC=C(C)[C@@H]3CC(OC(=O)/C=C/c3cn(C)cn3)[C@]3(C)C=C[C@@]2(O)O3)OCC(O)C1O` (stereo partly drawn), the growth was 45.1% (inactive).

Take `COC1CC2c3ccccc3C1C(C)=[N+]2C` (stereo not drawn): the growth is 107% (inactive).

As to `NC(=O)CNc1ccc([As]=[As]c2ccc(NCC(N)=O)cc2)cc1` (stereo not drawn), the growth was 24.6% (inactive).

Regarding `CCCCCN(CCCCC)CC(O)c1cc(Cl)ccc1OC` (stereo not drawn), the growth was 42.3% (inactive).

Turning to `ClC1=C(Cl)C(Cl)(C2(Cl)C(Cl)=C(Cl)C(Cl)=C2Cl)C(Cl)=C1Cl`, the growth was -46.4% (active).

Consider `CCOC(=O)[C@@H](C)C[C@H](Cc1ccccc1)NC(=O)c1nc([C@@H](C[C@H](C(C)C)N(C)C(=O)[C@@H](NC(=O)[C@H]2CCCCN2C)C(C)C)OC(C)=O)sc1CCOCc1ccccc1`, for which the growth is -38% (active).

For the molecule `COC(=O)N[C@H]1CCc2c(Br)c(OC)c(OC)c(OC)c2-c2ccc(SC)c(=O)cc21`, the growth is 17.7% (inactive).

Regarding `O=C(CC1(O)C(=O)Nc2ccc(Br)cc21)c1ccc(C(=O)NCC2CCC3(CC2)OOC2(CCCCC2)OO3)cc1` (stereo not drawn), the growth was 47.8% (inactive).

With `C=C1C(=O)O[C@H]2[C@H]1CC/C(COC(=O)C(=O)c1cn(Cc3ccccc3)c3ccccc13)=C\CC[C@@]1(C)O[C@@H]21`, the growth is -57.5% (active).

On to `O=C1C2C(C(=O)[N]1[Hg][c]1cccs1)C1(Cl)C(Cl)=C(Cl)C2(Cl)C1(Cl)Cl` (stereo not drawn), for which the growth was 32.3% (inactive).

With `O=C1CN=C(c2ccc(Cl)cc2)c2sccc2N1`, the growth is 106% (inactive).

With `O=C1NC(=O)C(=Cc2cccn2CCCCCn2c3ccccc3c(=O)c3ccccc32)C(=O)N1`, the growth is 102% (inactive).

For the molecule `Nc1c(F)cc(-c2nc3cc(F)ccc3[se]2)cc1Br`, the growth was 98.6% (inactive).

On to `O=[N+]([O-])CC(c1ccccc1Cl)c1c(-c2ccccc2)[nH]c2ccccc12` (stereo not drawn), for which the growth is 50.1% (inactive).

Regarding `CC(CO)NC1CCCCC1` (stereo not drawn), the growth is 108% (inactive).

Consider `OCCNC(Cc1ccccc1)c1ccc2c(c1)OCO2` (stereo not drawn), for which the growth is 97.9% (inactive).

Turning to `Clc1cccc(N2COOC3(OOC2)C2CC4CC(C2)CC3C4)c1`, the growth is 83.8% (inactive).
